We go through 14 compounds from PubChem BioAssay.

Activity calls are given as the source filed them.

For test [1], the system named is Plasmodium falciparum Sir2 (PF13_0152, Sir2A). Briefly: Plasmodium falciparum Sir2A binding compounds – biochemical, small-molecule microarray, 635 nm fluorescence, primary screen (AID 1098).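 Further: score merges spot fluorescence intensity with its signal-to-noise ratio.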 The conditions noted are these: fluorescence 635 nm, higher = more signal.
A short description of test [2]: probe aDKK1 binding to arrayed compounds – biochemical, biotinylated probe, 635/667 nm fluorescence, primary screen (AID 1099).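 Further: score merges 667nm spot fluorescence with signal to noise across triplicate slides; reference of the scale not given here.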 To be noted: small-molecule microarray, higher = more signal.
Test [3] in a line: probe aCHRDL2 binding to arrayed compounds – biochemical, biotinylated probe, 635/667 nm fluorescence, primary screen (AID 1100). To be noted: small-molecule microarray, higher = more signal.
Test [4] is described as follows: change in splice reporter luminescence, either direction, cell-based, HEK293, spliceosome inhibition project, primary screen (AID 1101).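 Further: HEK293 cells carrying a splicing-competent luciferase reporter gene; test concentration not given here.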 The conditions noted are these: HEK293 splicing luciferase reporter, 24 h, higher = more signal, called active from +8 up or from −8 down. For orientation: Reporter assays use an easily measured gene product as a stand-in for the process of interest.

Test [5] concerns the target Fibroblast growth factor 10 (Homo sapiens) (UniProt O15520). Briefly: compounds binding fibroblast growth factor 10 – biochemical, small-molecule microarray, 635 nm fluorescence, primary screen (AID 1102). To be noted: FGF10 binding, fluorescence 635 nm, higher = more signal.
Test [6] relates to glycogen synthase kinase-3 (GSK3A per assay name; protocol says GSK3B). Briefly: compounds binding glycogen synthase kinase-3 – biochemical, small-molecule microarray, 635 nm fluorescence, GSK3A, primary screen (AID 1103). Further: the record names both GSK3A and GSK3B. To be noted: fluorescence 635 nm, higher = more signal.
Test [7] deals with Epidermal growth factor receptor (Homo sapiens) (UniProt P00533). Briefly: compounds binding epidermal growth factor receptor – biochemical, small-molecule microarray, 635 nm fluorescence, primary screen (AID 1104).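 Further: score merges 667 nm emission intensity with spot signal to noise over triplicate slides.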 The conditions noted are these: EGFR binding, higher = more signal.
Sequence of Epidermal growth factor receptor (Homo sapiens) (P00533 whole entry, looked up): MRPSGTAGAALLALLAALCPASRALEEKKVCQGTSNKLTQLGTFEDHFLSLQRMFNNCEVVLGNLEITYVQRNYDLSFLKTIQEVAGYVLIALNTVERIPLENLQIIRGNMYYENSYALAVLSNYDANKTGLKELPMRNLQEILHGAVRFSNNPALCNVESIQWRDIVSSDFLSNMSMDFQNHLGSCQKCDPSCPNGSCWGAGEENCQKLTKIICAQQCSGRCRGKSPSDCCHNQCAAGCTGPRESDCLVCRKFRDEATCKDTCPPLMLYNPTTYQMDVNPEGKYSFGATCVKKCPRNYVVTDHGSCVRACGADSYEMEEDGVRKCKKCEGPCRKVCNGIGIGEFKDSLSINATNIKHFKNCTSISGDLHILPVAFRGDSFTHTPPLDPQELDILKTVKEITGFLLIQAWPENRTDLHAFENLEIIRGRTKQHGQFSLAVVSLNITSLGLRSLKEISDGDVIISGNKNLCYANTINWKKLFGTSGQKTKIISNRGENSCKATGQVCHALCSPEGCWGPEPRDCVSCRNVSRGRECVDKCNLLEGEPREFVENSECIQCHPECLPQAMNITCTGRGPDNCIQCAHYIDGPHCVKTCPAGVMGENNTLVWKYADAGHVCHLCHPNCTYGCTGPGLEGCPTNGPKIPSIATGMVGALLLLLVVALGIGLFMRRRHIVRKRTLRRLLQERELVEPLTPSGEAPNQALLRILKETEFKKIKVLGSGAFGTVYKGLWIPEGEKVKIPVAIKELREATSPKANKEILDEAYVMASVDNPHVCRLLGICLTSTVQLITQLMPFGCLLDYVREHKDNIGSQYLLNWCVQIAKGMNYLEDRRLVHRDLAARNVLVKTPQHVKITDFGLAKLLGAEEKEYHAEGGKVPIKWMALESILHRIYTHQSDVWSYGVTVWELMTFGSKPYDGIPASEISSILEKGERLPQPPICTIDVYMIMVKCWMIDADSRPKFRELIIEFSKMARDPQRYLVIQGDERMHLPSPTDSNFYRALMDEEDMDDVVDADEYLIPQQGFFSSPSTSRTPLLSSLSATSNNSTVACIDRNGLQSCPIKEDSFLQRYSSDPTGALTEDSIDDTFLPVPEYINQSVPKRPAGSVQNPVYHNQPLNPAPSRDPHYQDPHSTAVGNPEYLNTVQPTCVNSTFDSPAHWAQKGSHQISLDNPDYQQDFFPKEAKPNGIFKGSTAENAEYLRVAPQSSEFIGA
Test [8] has as its target Follistatin-related protein 3 (Homo sapiens) (UniProt O95633). Briefly: compounds binding follistatin-related protein 3 – biochemical, small-molecule microarray, 635 nm fluorescence, primary screen (AID 1105).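 Further: score merges emission near 667 nm and signal to noise per printed spot across three slides.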 To be noted: FSTL3 binding, higher = more signal.
The target in test [9] is Dickkopf-related protein 1 (Homo sapiens) (UniProt O94907). The test is described as follows: small molecules binding DKK1 protein – biochemical, small-molecule microarray, 635 nm fluorescence scan, primary screen (AID 1106).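 Further: score merges emission near 667 nm with signal to noise over three replicate slides.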 The conditions noted are these: higher = more signal.
Sequence of Dickkopf-related protein 1 (Homo sapiens) (O94907 whole entry, looked up): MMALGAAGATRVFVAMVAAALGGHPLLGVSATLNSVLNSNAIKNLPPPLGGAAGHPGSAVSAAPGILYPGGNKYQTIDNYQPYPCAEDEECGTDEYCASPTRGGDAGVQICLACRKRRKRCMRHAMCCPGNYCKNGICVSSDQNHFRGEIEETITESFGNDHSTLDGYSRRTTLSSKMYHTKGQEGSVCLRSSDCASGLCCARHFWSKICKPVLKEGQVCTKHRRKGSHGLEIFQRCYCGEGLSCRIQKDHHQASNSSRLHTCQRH
Test [10] concerns Inhibin beta A chain (activin A). Briefly: small molecules binding activin A – biochemical, small-molecule microarray, 635 nm fluorescence scan, primary screen (AID 1107).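 Further: mouse activin A protein probed at 4.33 µg/mL on printed slides; score merges bound-protein fluorescence near 667 nm with spot signal-to-noise.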 The conditions noted are these: INHBA, higher = more signal.

Sequence of Fibroblast growth factor 10 (Homo sapiens) (O15520 whole entry, looked up): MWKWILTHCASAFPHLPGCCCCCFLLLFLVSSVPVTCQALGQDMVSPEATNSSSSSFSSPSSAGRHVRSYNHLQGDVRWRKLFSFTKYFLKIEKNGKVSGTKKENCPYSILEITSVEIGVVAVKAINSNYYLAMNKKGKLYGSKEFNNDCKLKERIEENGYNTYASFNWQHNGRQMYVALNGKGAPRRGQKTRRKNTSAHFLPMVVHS
Sequence of Follistatin-related protein 3 (Homo sapiens) (O95633 whole entry, looked up): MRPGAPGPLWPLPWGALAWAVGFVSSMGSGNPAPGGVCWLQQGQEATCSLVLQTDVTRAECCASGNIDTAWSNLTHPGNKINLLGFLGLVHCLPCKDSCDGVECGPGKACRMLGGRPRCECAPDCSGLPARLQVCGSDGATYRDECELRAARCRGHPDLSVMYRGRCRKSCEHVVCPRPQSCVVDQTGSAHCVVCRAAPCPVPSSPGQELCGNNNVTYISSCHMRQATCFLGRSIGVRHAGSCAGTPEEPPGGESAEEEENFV

Take `CC(C)C(=C=CC[C@H](O)c1ccccc1OCCO)C[C@H](O)c1ccccn1`: the composite z-score was 1.62 in test [1]; 0.0012 in [2]; -0.203 in test [3]; 0.764 in [5]; 0.559 in [6]; -0.536 in test [7]. Further, the composite z-score in [8] is -0.0639; in [9], -0.0832; in [10] it was 0.407. The z-score in [4] is -0.705 (inactive).

Turning to `CCOC(=O)C1=CCC(c2ccc([N+](=O)[O-])cc2)N(S(=O)(=O)c2ccc(C)cc2)C1` (stereo not given), the composite z-score was 0.376 in test [1]; 0.616 in test [2]; 0.983 in [3]; -0.0502 in test [5]; 0.0526 in [6]; -0.356 in test [7]. The composite z-score in test [8] was 0.171; in test [9], -0.421; in test [10], 1.32. Moreover, in test [4], the z-score is -0.22 (inactive).

On to `CCCCCN1CC=CC23O[C@@H]4/C=C\CCCOC(=O)C4[C@H]2C(=O)N(CCCCCCO)[C@@H]3C1=O` (stereo not given in full), for which the composite z-score in [1] was 1.43; in test [2] it was -0.231; in test [3] it was 0.139; in [5], -0.894; in test [6], 0.233; in [7], -0.0633. Besides, the composite z-score in test [8] is -0.0242; in test [9], -1.22; in [10], 1.26. In addition, the z-score in test [4] is -3.07 (inactive).

For the compound `[N-]=[N+]=Nc1ccccc1C[C@]1(C(=O)NCCN2CCOCC2)N=C(c2ccc(OCCCO)cc2)O[C@H]1c1ccccc1`, the composite z-score in test [1] was 1.09; in [2], 0.641; in test [3], 0.273; in test [5] it was 0.484; in [6], 1.31; in test [7], -0.117. The values for the composite z-score in test [8], in test [9] and in [10] were -0.391, -0.019 and -0.16, respectively. Moreover, in [4], the z-score is 0.183 (inactive).

Consider `CC(=O)Nc1cc(Br)ccc1C(=O)O`, for which the composite z-score in test [1] was 0.976; in test [2], 1.34; in test [3], 0.0861; in test [5], 0.225; in test [6] it was 0.157; in test [7], -0.433. Further, the composite z-score in test [8] is 0.0984; in test [9] it was -0.44; in test [10] it was -0.27. Moreover, in test [4], the z-score was -0.841 (inactive).

Regarding `N#Cc1ccc(NN2C(C(O)c3cccs3)C=CC3C(=O)N(c4ccccc4)C(=O)C32)cc1` (stereo not given), the composite z-score in test [1] is 0.15; in test [2] it was -0.0705; in [3], -0.25; in [5], 1.18; in test [6] it was 0.349; in test [7], 0.55. Also, the results for the composite z-score in [8], in test [9] and in [10] were 0.642, -0.271 and 0.207, respectively. Moreover, the z-score in [4] is -0.626 (inactive).

Consider `CC(=O)NCCCC[C@@H]1NC(=O)[C@H]2C[C@@H](C(=O)NCCCCCC[N+](C)(C)C)[C@@H](c3cccc(OCCO)c3)N2C1=O`, for which the composite z-score is 1.44 in test [1]; -0.104 in test [2]; -0.207 in test [3]; 1.17 in test [5]; 0.917 in test [6]; 0.848 in [7]. For the same compound, the composite z-score in [8] turned out to be 1.58; in test [9], 1.85; in test [10] it was 0.695. Further, in test [4], the z-score was -1.6 (inactive).

On to `COCCOC(=O)N1C(=O)[C@@]2(c3cc(C#CCNC(N)=O)ccc31)[C@H](c1ccc(O)cc1)N1[C@H](c3ccccc3)[C@H](c3ccccc3)OC(=O)[C@H]1[C@@H]2C(=O)Nc1nc2ccccc2s1`, for which the composite z-score in test [1] was 0.809; in [2], 0.668; in test [3], 0.476; in test [5], 1.14; in [6], 0.306; in [7], 0.228. Further, the composite z-score worked out at 0.85 in test [8], 0.562 in test [9] and 0.815 in test [10]. Besides, the z-score in [4] is -0.564 (inactive).

For the compound `CC(C)C[C@@H]1NC(=O)[C@H]2C[C@@H](C(=O)NCCCCCCNC(=O)CS)[C@@H](c3cccc(OCCO)c3)N2C1=O`, the composite z-score in [1] is 1.54; in [2], 0.0362; in test [3] it was -0.139; in test [5], 1.39; in test [6], 1.27; in [7], 1.23. The figures for the composite z-score in test [8], in test [9] and in [10] were 1.49, 1.94 and 0.525, respectively. The z-score in test [4] was -0.576 (inactive).

On to `Cc1ccc(F)cc1S(=O)(=O)N[C@@H]1CCN(Cc2ccc(-c3ccccc3)cc2)C1`, for which the composite z-score was 0.293 in test [1]; -0.188 in test [2]; -0.318 in test [3]; 0.927 in test [5]; 0.205 in test [6]; 0.156 in [7]. Besides, the composite z-score in test [8] came to 0.239; in test [9], 0.138; in [10], 0.42. Also, the z-score in test [4] is 1.18 (inactive).

For the compound `O=C(O)[C@@]1(Cc2ccccc2)N=C(c2ccc(OCCCO)cc2)O[C@H]1c1ccccc1`, the composite z-score was 1.03 in test [1]; 0.116 in [2]; 0.614 in test [3]; 0.252 in test [5]; -0.11 in test [6]; -1.02 in test [7]. Moreover, the composite z-score in [8] is 0.0206; in [9] it was -0.872; in test [10], 0.779. The z-score in [4] was -0.674 (inactive).

For the compound `Cc1cc(C)c(C(O)C2C=CC3C(=O)N(C)C(=O)C3N2Nc2ccccc2)c(C)c1` (stereo not given), the composite z-score in test [1] came out at 1.13; in [2], 1.84; in [3], 0.796; in test [5] it was 0.636; in test [6], 0.399; in test [7], 0.745. In addition, the values for the composite z-score in test [8], in [9] and in [10] were 0.38, 0.209 and 1.25, respectively. Also, the z-score in [4] was 0.55 (inactive).

As to `CC1CC/C=C\[C@H]2OC34C=CCN(Cc5ccccc5)C(=O)[C@H]3N(CCCCCO)C(=O)[C@@H]4C2C(=O)O1` (stereo not given in full), the composite z-score in test [1] was -0.0545; in test [2], -0.425; in test [3], 0.144; in test [5] it was -0.423; in [6], -1.42; in test [7], -0.713. In addition, the results for the composite z-score in test [8], in test [9] and in [10] were -1.19, -0.892 and -0.0407, respectively. Also, in [4], the z-score was 0.537 (inactive).

Take `O=C1OCCC=C[C@H]2OC34C=CCN(Cc5ccccc5)C(=O)[C@H]3N(CCCO)C(=O)[C@@H]4C12` (stereo not given in full): the composite z-score was 0.53 in [1]; -0.33 in test [2]; -0.182 in [3]; -0.745 in [5]; -1.44 in test [6]; -0.873 in test [7]. Also, the figures for the composite z-score in test [8], in test [9] and in test [10] were -0.512, -0.179 and 0.399, respectively. For the same compound, the z-score in [4] is -1.74 (inactive).
